Assays:
Details in all cases: concentration: 1 μM, replicates: in singlicate; n = 1
[1] = test system: RPS6KA4(Kin.Dom.1-N-terminal)
[2] = test system: RPS6KA4(Kin.Dom.2-C-terminal)
[3] = test system: RPS6KA5(Kin.Dom.1-N-terminal)
[4] = test system: RPS6KA5(Kin.Dom.2-C-terminal)
[5] = test system: T1, RSK1(Kin.Dom.1-N-terminal)
T1 construct: gene RPS6KA1

[6] = test system: T2, RSK1(Kin.Dom.2-C-terminal)
T2 construct: gene RPS6KA1

[7] = test system: T3, RSK2(Kin.Dom.1-N-terminal)
T3 construct: gene RPS6KA3

[8] = test system: T4, RSK2(Kin.Dom.2-C-terminal)
T4 construct: gene RPS6KA3

[9] = test system: T5, RSK3(Kin.Dom.1-N-terminal)
T5 construct: gene RPS6KA2

[10] = test system: T6, RSK3(Kin.Dom.2-C-terminal)
T6 construct: gene RPS6KA2

[11] = test system: T7, RSK4(Kin.Dom.1-N-terminal)
T7 construct: gene RPS6KA6

[12] = test system: T8, RSK4(Kin.Dom.2-C-terminal)
T8 construct: gene RPS6KA6

[13] = test system: S6K1
[14] = test system: SBK1
[15] = test system: SGK2
[16] = test system: SGK3
[17] = test system: SGK
[18] = test system: SIK2
[19] = test system: SIK
[20] = test system: SLK
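Note: KINOMEscan kinase panel screen.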

Row | Compound | %Inh [1] [%] | %Inh [2] [%] | %Inh [3] [%] | %Inh [4] [%] | %Inh [5] [%] | %Inh [6] [%] | %Inh [7] [%] | %Inh [8] [%] | %Inh [9] [%] | %Inh [10] [%] | %Inh [11] [%] | %Inh [12] [%] | %Inh [13] [%] | %Inh [14] [%] | %Inh [15] [%] | %Inh [16] [%] | %Inh [17] [%] | %Inh [18] [%] | %Inh [19] [%] | %Inh [20] [%]
1 | Cc1ccc(C)c(NC(=O)NC2CCN(c3ccnc(Nc4ccc(F)cc4)n3)C2)c1 (stereo not shown) [GSK1379720] | 8 | 0 | 0 | 22 | 13 | 0 | 3 | 0 | 0 | 0 | 0 | 6 | 8 | 1 | 2 | 0 | 0 | 0 | 0 | 0
2 | Cl.c1ccc(-c2ccc3c(Nc4ccc5[nH]ccc5c4)ccnc3c2)nc1 [GW440138] | 0 | 0 | 0 | 3 | 0 | 0 | 0 | 0 | 0 | 15 | 0 | 34 | 0 | 0 | 0 | 6 | 0 | 0 | 0 | 84
3 | CN(C)Cc1ccc(-c2ccc3c(Nc4ccc(Oc5ccccn5)cc4)ccnc3c2)o1 [GW567148] | 2 | 0 | 4 | 0 | 0 | 0 | 1 | 0 | 0 | 0 | 17 | 0 | 5 | 8 | 0 | 0 | 0 | 79 | 99.2 | 31
4 | COc1ccc(Nc2nccc(NCCNC(=O)c3cc4ccccc4s3)n2)cc1 [GSK1379896] | 0 | 0 | 3 | 0 | 0 | 0 | 0 | 23 | 0 | 0 | 0 | 0 | 7 | 20 | 6 | 0 | 0 | 0 | 0 | 18
5 | Cc1ccc(C(=O)N2CC[C@@H](O)C2)cc1-n1c(C)cc(OCc2ccc(F)cc2F)c(Br)c1=O | 2 | 0 | 0 | 0 | 0 | 0 | 0 | 0 | 0 | 18 | 0 | 2 | 0 | 0 | 0 | 0 | 0 | 27 | 4 | 0
6 | c1ccc(Oc2ccc(Nc3ccnc4cc(-c5ccc(CNCCN6CCOCC6)o5)ccc34)cc2)nc1 [GW567145] | 0 | 0 | 0 | 0 | 93.3 | 0 | 0 | 0 | 0 | 0 | 0 | 0 | 0 | 8 | 0 | 0 | 17 | 78 | 96.4 | 8
7 | O=C(Nc1cccc(-c2nn3ccccc3c2-c2ccnc(Nc3cccc(C(F)(F)F)c3)n2)c1)c1c(F)cccc1F [GSK292658] | 10 | 0 | 18 | 0 | 81 | 0 | 3 | 5 | 0 | 14 | 0 | 0 | 0 | 20 | 0 | 8 | 11 | 0 | 9 | 54
8 | COc1ccc(CNC(=O)NC2CCN(c3ccnc(Nc4ccc(F)cc4)n3)CC2)cc1 [GSK1379788] | 0 | 0 | 7 | 9 | 18 | 0 | 0 | 5 | 0 | 0 | 0 | 12 | 0 | 0 | 0 | 0 | 0 | 0 | 0 | 7
9 | Cl.Cl.NCC(NC(=O)c1cc(-c2ccccc2)c(-c2ccnc3[nH]ccc23)s1)c1ccccc1 (stereo not shown) [GSK1321561] | 24 | 0 | 4 | 0 | 0 | 62 | 14 | 61 | 0 | 0 | 0 | 0 | 6 | 11 | 27 | 15 | 0 | 0 | 11 | 31
10 | O=C(Nc1ccccc1F)NC1CCN(c2ccnc(Nc3ccc(F)cc3)n2)CC1 [GSK1379800] | 9 | 0 | 0 | 26 | 19 | 0 | 0 | 0 | 0 | 0 | 0 | 6 | 0 | 0 | 0 | 9 | 0 | 0 | 3 | 0
11 | O=C(Nc1cccc(-c2nn3ncccc3c2-c2ccnc(Nc3ccccc3)n2)c1)c1c(F)cccc1F [GSK198271] | 18 | 0 | 18 | 0 | 95.3 | 5 | 0 | 0 | 37 | 17 | 1 | 22 | 0 | 13 | 0 | 4 | 0 | 6 | 44 | 95
12 | COc1cc(Nc2nccc(-c3c(-c4cccc(NC(=O)c5c(F)cccc5F)c4)nn4ncccc34)n2)cc(OC)c1OC [GSK327238] | 55 | 0 | 43 | 3 | 97.3 | 25 | 84 | 0 | 96.8 | 0 | 10 | 6 | 38 | 28 | 0 | 1 | 0 | 26 | 78 | 99.2
13 | CCn1c(-c2nonc2N)nc2c(C#CC(C)(C)O)nc(OC[C@H](N)c3ccccc3)cc21 [GSK943949] | 0 | 57 | 6 | 0 | 59 | 0 | 0 | 0 | 0 | 0 | 0 | 0 | 4 | 0 | 18 | 0 | 6 | 0 | 2 | 6
14 | CC(=O)N1CCN(c2ccc(Nc3nccc(-c4sc(C(C)C)nc4-c4cccc(NS(=O)(=O)c5cccc(Cl)c5)c4)n3)cn2)CC1 [GSK1660437] | 10 | 0 | 14 | 0 | 10 | 0 | 0 | 4 | 5 | 0 | 0 | 6 | 0 | 16 | 0 | 19 | 16 | 89 | 99 | 72
15 | Cc1ccc(S(=O)(=O)Nc2ccc(Nc3nccc(Nc4cccc5[nH]ncc45)n3)cc2)cc1 [GSK581271] | 0 | 0 | 0 | 0 | 1 | 14 | 15 | 0 | 5 | 0 | 0 | 0 | 14 | 26 | 9 | 0 | 0 | 67 | 36 | 0
16 | O=C(Nc1n[nH]c2nc(-c3ccc(O)cc3)ccc12)C1CC1 [SB-710363] | 8 | 99.5 | 0 | 53 | 14 | 64 | 52 | 0 | 12 | 0 | 70 | 0 | 40 | 0 | 36 | 15 | 43 | 0 | 0 | 61
17 | CN(C)S(=O)(=O)c1cc(-c2ccc3nccc(-c4cccc(S(N)(=O)=O)c4)c3c2)cnc1N [GSK1669921] | 15 | 0 | 16 | 0 | 0 | 10 | 21 | 76 | 2 | 28 | 2 | 44 | 19 | 15 | 6 | 16 | 5 | 10 | 0 | 2
18 | C[C@@H](Oc1cc(-n2cnc3cc(-c4ccnc(NCCS(C)(=O)=O)c4)ccc32)sc1C(N)=O)c1ccccc1Cl [GSK907232] | 57 | 0 | 4 | 0 | 11 | 2 | 32 | 4 | 66 | 0 | 20 | 14 | 0 | 1 | 13 | 0 | 4 | 50 | 20 | 99
19 | Nc1ncc(-c2ccc3nccc(-c4ccncc4)c3c2)cc1S(=O)(=O)N1CCOCC1 [GSK1627798] | 0 | 0 | 18 | 0 | 14 | 0 | 0 | 0 | 7 | 0 | 14 | 22 | 0 | 3 | 0 | 7 | 0 | 0 | 0 | 36
20 | COc1cc(Nc2nccc(N3CCC(NC(=O)Nc4cccc(C(C)=O)c4)C3)n2)cc(OC)c1OC (stereo not shown) [GSK1379753] | 7 | 0 | 9 | 6 | 15 | 5 | 10 | 67 | 17 | 0 | 15 | 12 | 19 | 11 | 5 | 0 | 0 | 0 | 0 | 30
